Screening data as filed in PubChem BioAssay.
Vif-APOBEC3G blk – blocks the Vif interaction with human APOBEC3G. HeLa A3G-eYFP + Vif (tagged APOBEC3G with the HIV-1 protein that degrades it), YFP fluorescence, overnight. Potency, µM (series often up to 46.1 µM), actives largely listed as inhibitors. hit rate 0.076% among 410,000; further: nearly all actives have a fitted effect of over 60% in size
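HeLa cells stably expressing Vif and C-terminally eYFP-tagged A3G, seeded overnight at 37 deg C, then exposed to compound by pintool overnight at 37 deg C. Rise in yellow fluorescence (Ex 488/Em 500-530, Acumen) marks blocked Vif-driven A3G degradation.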
Vif-A3F inh – Vif-A3F binding inhibition; HeLa A3F-eYFP + Vif (tagged APOBEC3F with the HIV-1 protein that degrades it), YFP fluorescence increase; AID 602313; Potency, µM (series often up to 46.1 µM); hit rate 0.2% among 390,000; further: nearly all actives have a fitted effect of over 65% in size
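HeLa cells stably expressing Vif plus C-terminally eYFP-tagged A3F were seeded, incubated overnight at 37 deg C, dosed with compound, incubated overnight again at 37 deg C. Yellow fluorescence (Ex 488/Em 500-530) reported blocked Vif-mediated A3F-eYFP degradation.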
TRPML1 ag – agonists of human TRPML1 channel; TRPML1-expressing cells, Ca2+ dye fluorescence, FDSS; activation, % (test concentration not listed); AID 624414; hit rate 0.12% among 410,000; Q9GZU1; in the data active means activation above about 50%; inconclusive means mostly about 30% to 49%
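Calcium fluorescence on an FDSS kinetic reader gave the read-out. Tet-induced TRPML1-DL cells were plated overnight, dye-loaded (Ca8 with quencher, 45-90 min, room temperature, dark), then read 110 s after compound addition, and again 110 s after 4uM final 54-4 (EC80).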
Glioma ERSR ind – ER stress response induction in glioma; U87-MG GRP78 promoter luciferase reporter, 16 h; AID 602332; hit rate 0.02% among 420,000; Potency, µM, most hits filed as activators; further: series mostly up to about 76 µM; nearly all actives have a fitted effect of over 35% in size
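Stably transfected U87-MG glioma cells carrying a GRP78-based luciferase sensor; 16 h compound incubation. Luminescence end-point read 10 min after Bright-Glo addition at room temperature.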
TRPML1 blocker – inhibitors of human TRPML1 channel; Q9GZU1; TRPML1-inducible cells, Ca2+ dye fluorescence, FDSS; hits give low values; inhibition of EC80 agonist-evoked calcium signal; activity change, negative = inhibition, % (concentration not given with the values); hit rate 0.02% among 390,000; AID 624415; in the data active means activity change below about -50%; inconclusive means between about -30% and that limit;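 further: stimulus is agonist 54-4 at its EC80 concentration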
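Calcium fluorescence in TRPML1-DL cells induced overnight with Tet: a 110 s read after compound pin addition, then a 110 s antagonist read after challenge with 54-4 at 4 uM final (EC80).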
ALOX12 inh – inhibitors of human 12S-lipoxygenase ALOX12; P18054; purified 12hLO, xylenol orange hydroperoxide absorbance; Potency, µM (titrated, usually from 108 µM), usual class: inhibitors; hit rate 1.1% among 580,000; AID 1671190
Target sequence (P18054 whole entry, looked up): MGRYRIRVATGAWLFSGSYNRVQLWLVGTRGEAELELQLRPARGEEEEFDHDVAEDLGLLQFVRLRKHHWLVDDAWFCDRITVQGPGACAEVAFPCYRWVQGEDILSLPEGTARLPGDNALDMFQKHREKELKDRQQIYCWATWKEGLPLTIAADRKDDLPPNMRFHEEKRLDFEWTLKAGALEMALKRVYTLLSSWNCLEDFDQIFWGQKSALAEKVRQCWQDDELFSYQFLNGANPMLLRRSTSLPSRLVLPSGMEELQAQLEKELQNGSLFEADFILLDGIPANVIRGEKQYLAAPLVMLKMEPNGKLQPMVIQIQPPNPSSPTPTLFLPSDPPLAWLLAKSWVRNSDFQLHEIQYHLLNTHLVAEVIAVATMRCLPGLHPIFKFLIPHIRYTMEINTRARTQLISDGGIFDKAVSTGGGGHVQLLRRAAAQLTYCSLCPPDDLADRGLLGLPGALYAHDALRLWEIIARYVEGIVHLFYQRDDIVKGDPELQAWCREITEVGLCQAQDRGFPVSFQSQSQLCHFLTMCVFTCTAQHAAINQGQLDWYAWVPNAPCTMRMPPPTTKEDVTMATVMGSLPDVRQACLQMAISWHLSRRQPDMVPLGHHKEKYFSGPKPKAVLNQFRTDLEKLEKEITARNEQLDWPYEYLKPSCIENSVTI
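Purified human 12hLO at 150 nM in 25 mM Hepes, 0.01% Triton X-100, pH 7.0, preincubated 15 min at room temperature with compound. Reaction started with 40 uM arachidonic acid, 30 min at room temperature. Hydroperoxide measured by Fe-xylenol orange, 573/405 nm absorbance ratio.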
Each line names hits and unclear results; the compound was inactive in the other large screens. A selection: hits, their analogues and other compounds. The true share with any hit is near 1.3%. Unless noted, the call rests on the fitted dose curve; in most records, active means well fitted curve in the direction sought with a large enough effect; inconclusive means small, poorly fitted or top-dose-only effect, or another doubt; inactive means no such curve, though single readings can be large; an effect the other way counts as inactive or inconclusive.

c1ccc2nc(SCc3ccc4c(c3)OCCO4)ccc2c1	none (no result: Vif-APOBEC3G blk, Vif-A3F inh, TRPML1 ag, Glioma ERSR ind, TRPML1 blocker)
CC(C)(C)c1ccc(C(=O)NCCOc2ccccc2)cc1	none
COc1ccccc1OCC(=O)N/N=C/C=C/c1ccc([N+](=O)[O-])o1	Vif-APOBEC3G blk inconclusive, Vif-A3F inh 10µM, ALOX12 inh inconclusive
COCCNC(=S)NC(=O)c1ccc(C(C)(C)C)cc1	Vif-A3F inh inconclusive, ALOX12 inh 13µM
CNC(=O)c1[nH]nc2c1CCc1ccccc1-2	Vif-A3F inh inconclusive
NCCCC[C@@H](C(=O)NCCCCCCCCCCC(=O)N1CCNCC1)n1cc(CCO)nn1	ALOX12 inh inconclusive
C/C(=N\NC(=S)Nc1ccccc1C)c1cc2ccccc2o1	ALOX12 inh 20µM
CC(=O)Nc1cccc(C(C)NCc2csc(C)n2)c1 (stereo not drawn)	ALOX12 inh 2µM (no result: Vif-APOBEC3G blk, Vif-A3F inh, TRPML1 ag, Glioma ERSR ind, TRPML1 blocker)
COc1ccc(-c2cn3c(n2)CO[C@@H](CNCc2ccc(Cl)cc2)C3)cc1	ALOX12 inh 8.9µM (no result: Vif-APOBEC3G blk, Vif-A3F inh, TRPML1 ag, Glioma ERSR ind, TRPML1 blocker)
COc1ccc2nc([C@H]3CCN(C(C)C)C3)[nH]c2c1	none (no result: Vif-APOBEC3G blk, Vif-A3F inh, TRPML1 ag, Glioma ERSR ind, TRPML1 blocker)
N#Cc1c(N)n(CCNC(=O)c2ccc(Cl)cc2)c2nc3ccccc3nc12	none
Fc1ccc(/C=N/Nc2ccc(Cl)c(Cl)c2)cc1F	ALOX12 inh 5.01µM (no result: Vif-APOBEC3G blk, Vif-A3F inh, TRPML1 ag, Glioma ERSR ind, TRPML1 blocker)
CC(C)Oc1ccc(-c2noc(Cn3cnc4c(oc5ccccc54)c3=O)n2)cc1	none (no result: Vif-APOBEC3G blk, Vif-A3F inh, TRPML1 ag, Glioma ERSR ind, TRPML1 blocker)
Cc1nc(-c2ccc(NC(=O)c3ccc(Br)o3)c(C)c2)no1	none (no result: Vif-APOBEC3G blk, Vif-A3F inh, TRPML1 ag, Glioma ERSR ind, TRPML1 blocker)
CC(=O)NC1(C)CCCN(Cc2cccc(Nc3ccccc3)c2)C1 (stereo not drawn)	none (no result: Vif-APOBEC3G blk, Vif-A3F inh, TRPML1 ag, Glioma ERSR ind, TRPML1 blocker)
Cc1ccnc(N/C=C(/Cl)C(=O)C(F)(F)F)c1	ALOX12 inh 39.8µM (no result: Vif-APOBEC3G blk, Vif-A3F inh, TRPML1 ag, Glioma ERSR ind, TRPML1 blocker)
CC(C)CCNc1nc(-c2ccc3[nH]c(=O)[nH]c3c2)cs1	ALOX12 inh 44.7µM (no result: Vif-APOBEC3G blk, Vif-A3F inh, TRPML1 ag, Glioma ERSR ind, TRPML1 blocker)
Cc1ccc(NC2c3ncccc3C(=O)N2c2ccccc2C)cc1C (stereo not drawn)	ALOX12 inh 10µM
CSc1ccc(/C=N/Nc2ccc(F)cc2)cc1	ALOX12 inh 1.26µM (no result: Vif-APOBEC3G blk, Vif-A3F inh, TRPML1 ag, Glioma ERSR ind, TRPML1 blocker)
O=C1C(F)=CC(COC(c2ccccc2)(c2ccccc2)c2ccccc2)OC1n1cc(F)c(=O)[nH]c1=O (stereo not drawn)	ALOX12 inh 8.9µM
Cc1ccc(-c2cc(C(=O)Nc3cccc(C#N)c3)c3ccccc3n2)o1	ALOX12 inh 7.08µM (no result: Vif-APOBEC3G blk, Vif-A3F inh, TRPML1 ag, Glioma ERSR ind, TRPML1 blocker)
CO[C@@H]1CO[C@H]2[C@@H]1OC[C@@H]2NC(=O)Nc1cccc(C(F)(F)F)c1	none (no result: Vif-APOBEC3G blk, Vif-A3F inh, TRPML1 ag, Glioma ERSR ind, TRPML1 blocker)
CCNc1c(NS(=O)(=O)c2c(C)noc2C)c(=O)oc2ccccc12	none (no result: Vif-APOBEC3G blk, Vif-A3F inh, TRPML1 ag, Glioma ERSR ind, TRPML1 blocker)
O=S1(=O)CC/C(=N\Nc2ccccc2)c2ccsc21	ALOX12 inh 35µM
O=c1[nH]c(=S)[nH]c2c1C(c1ccc(Br)cc1)c1c([nH]c(=S)[nH]c1=O)O2	ALOX12 inh 5.01µM
COc1ccc(NC(=O)C2C3CCC(O3)C2C(=O)O)c(C)c1 (stereo not drawn)	none
COCCCNc1c2c3c(cccc3[nH]c1=O)C(=O)c1ccccc1-2	TRPML1 ag 113, ALOX12 inh inconclusive
CC(=O)N1CCN(C(=O)Cn2ccc3ccc(OCc4ccccc4)cc32)CC1	none (no result: Vif-APOBEC3G blk, Vif-A3F inh, TRPML1 ag, Glioma ERSR ind, TRPML1 blocker)
COC(=O)c1sc2ncccc2c1OCc1c(Cl)cccc1Cl	ALOX12 inh 40µM
Cn1c(-n2cccc2)c(-c2c(-c3ccccc3)[nH]c3c2c(=O)[nH]c(=O)n3C)c(=O)[nH]c1=O	none
COc1ccc(Cn2c(SCc3cccc(OC)c3)nc3ccncc32)cc1	none (no result: Vif-APOBEC3G blk, Vif-A3F inh, TRPML1 ag, Glioma ERSR ind, TRPML1 blocker)
Cc1cccc(/C=N/Nc2ccc(Cl)c(Cl)c2)c1	ALOX12 inh 5.62µM (no result: Vif-APOBEC3G blk, Vif-A3F inh, TRPML1 ag, Glioma ERSR ind, TRPML1 blocker)
O=C(NC1CC1)c1cc(SCC(=O)N2CCOCC2)nc2ccccc12	none (no result: Vif-APOBEC3G blk, Vif-A3F inh, TRPML1 ag, Glioma ERSR ind, TRPML1 blocker)
O=C(COc1ccc(-n2cnnn2)cc1)N1CCN(S(=O)(=O)c2ccc3ccccc3c2)CC1	ALOX12 inh 45µM (no result: Vif-APOBEC3G blk, Vif-A3F inh, TRPML1 ag, Glioma ERSR ind, TRPML1 blocker)
Cc1ccc2c(c1)c1c(n2CC(O)CNC2CCCCC2)CCCC1 (stereo not drawn)	ALOX12 inh 28.2µM
CNC(=S)N/N=C/c1ccc(SC)cc1	ALOX12 inh 14.1µM (no result: Vif-APOBEC3G blk, Vif-A3F inh, TRPML1 ag, Glioma ERSR ind, TRPML1 blocker)
COc1ccc(Br)cc1CN(C)C(C)c1nnc(-c2ccc(C)cc2)o1 (stereo not drawn)	none (no result: Vif-APOBEC3G blk, Vif-A3F inh, TRPML1 ag, Glioma ERSR ind, TRPML1 blocker)
Cc1ccc(-c2nnc(CCC(=O)N3CCc4sccc4C3c3cccs3)o2)cc1 (stereo not drawn)	none (no result: Vif-APOBEC3G blk, Vif-A3F inh, TRPML1 ag, Glioma ERSR ind, TRPML1 blocker)
COc1ccc(-c2cn3c(n2)CO[C@@H](CNS(C)(=O)=O)C3)cc1	none (no result: Vif-APOBEC3G blk, Vif-A3F inh, TRPML1 ag, Glioma ERSR ind, TRPML1 blocker)
Cc1ccc(/C=N/Nc2nc(C)cc(C)n2)cc1	ALOX12 inh inconclusive
COc1cc(-c2cc(C(=O)Nc3cccc(S(=O)(=O)N(C)C)c3)c3ccccc3n2)cc(OC)c1OC	none
Cc1cn([C@@H](CCCCN)C(=O)NCCCCCCCCCCC(=O)N2CCNCC2)nn1	ALOX12 inh 32µM
O=C(NCc1ccncc1)C1CCC1	none (no result: Vif-APOBEC3G blk, Vif-A3F inh, TRPML1 ag, Glioma ERSR ind, TRPML1 blocker)
CCc1cccc(C)c1NC(=O)c1cccc(N(C)C)c1	ALOX12 inh 22µM
CCc1ccc2oc(C(=O)Nc3ccc(OC)cc3)cc(=O)c2c1	none (no result: Vif-APOBEC3G blk, Vif-A3F inh, TRPML1 ag, Glioma ERSR ind, TRPML1 blocker)
CC(C)(C)Cc1c(-c2ccc(C#N)cc2)nc2c(Cl)cc(C(F)(F)F)cn12	TRPML1 ag 72 (no result: Vif-A3F inh)
CC(=O)C1=C(C)N(C2CCCCC2)C(=O)C1(NC(=O)c1ccc(C(C)(C)C)cc1)C(F)(F)F (stereo not drawn)	none (no result: Vif-APOBEC3G blk, Vif-A3F inh, TRPML1 ag, Glioma ERSR ind, TRPML1 blocker)
COc1ccc(/C=C/C(=O)NC(=S)NCC2CCCO2)cc1 (stereo not drawn)	none
O=C(N/N=C\C=C\c1ccc([N+](=O)[O-])o1)c1cccs1	Vif-APOBEC3G blk 10µM, Vif-A3F inh inconclusive
